Assay outcomes from PubChem BioAssay.
ELG1 DNA repair = qHTS screen for small molecules that inhibit ELG1-dependent DNA repair in human embryonic kidney (HEK293T) cells expressing luciferase-tagged ELG1; HEK293T ELG1-luciferase reporter, luminescence, 16 h; DNA damage induced by 5-fluorouridine; Potency, µM (titrated, usually from 46.1 µM), for inactives: at the top dose activity change, negative = inhibition, actives largely listed as inhibitors; 330,000 tested, 2.3% active; AID 504467, 2011; further: potency means the concentration at half of the fitted maximal effect; nearly all actives have a fitted effect of over 55% in size
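DMSO vehicle served as the neutral condition. Each well held 2,000 cells given 5-fluorouridine plus compound; after 16 hr at 37 °C/5% CO2, ONE-Glo was added and luciferase measured 30 min later.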
VP16 counter = VP16 counterscreen qHTS for inhibitors of ROR gamma transcriptional activity. Drosophila S2 Gal4-VP16 UAS-luciferase, luminescence, 20 h. 310,000 tested, 3.5% active. AID 2546, 2010. Potency, µM (titrated, usually from 53.6 µM), without a hit: top-dose activity, negative = inhibition, actives largely listed as inhibitors;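 further: Gal4-VP16 expression switched on by copper sulfate through the metallothionein promoter; potency means the concentration at half of the fitted maximal effect; nearly all actives have a fitted effect of over 50% in size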
IL1B secr inh = qHTS for Inhibitors of Inflammasome Signaling: IL-1-beta AlphaLISA Primary Screen; 360,000 tested, 4.7% active; activity change, % at 57.5 µM; THP-1 LPS/ATP IL-1B secretion, AlphaLISA, 16 h; hits give low values; in the data active means activity change below about -50%; inconclusive means mostly about -30% to -49%
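THP-1 cells pretreated 1 hr with compounds (up to 57.5 uM final), then stimulated with LPS (250 ng/mL final) plus ATP (1.25 mM final); secreted IL-1B measured by AlphaLISA after 16 hr, decreased signal indicating inhibition.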
RORgamma inh = qHTS for inhibitors of ROR gamma transcriptional activity; Drosophila S2 Gal4-RORgamma UAS-luciferase reporter, 20 h; AID 2551, 2010; 310,000 tested, 5.4% active; Nuclear receptor ROR-gamma (Mus musculus), P51450; Potency, µM (top dose mostly 53.6 µM), inactives show top-dose activity change, negative = inhibition, usual class: inhibitors; further: potency means the concentration at half of the fitted maximal effect; nearly all actives have a fitted effect of over 60% in size
Target sequence (P51450 whole entry, looked up, the tested form may be a part): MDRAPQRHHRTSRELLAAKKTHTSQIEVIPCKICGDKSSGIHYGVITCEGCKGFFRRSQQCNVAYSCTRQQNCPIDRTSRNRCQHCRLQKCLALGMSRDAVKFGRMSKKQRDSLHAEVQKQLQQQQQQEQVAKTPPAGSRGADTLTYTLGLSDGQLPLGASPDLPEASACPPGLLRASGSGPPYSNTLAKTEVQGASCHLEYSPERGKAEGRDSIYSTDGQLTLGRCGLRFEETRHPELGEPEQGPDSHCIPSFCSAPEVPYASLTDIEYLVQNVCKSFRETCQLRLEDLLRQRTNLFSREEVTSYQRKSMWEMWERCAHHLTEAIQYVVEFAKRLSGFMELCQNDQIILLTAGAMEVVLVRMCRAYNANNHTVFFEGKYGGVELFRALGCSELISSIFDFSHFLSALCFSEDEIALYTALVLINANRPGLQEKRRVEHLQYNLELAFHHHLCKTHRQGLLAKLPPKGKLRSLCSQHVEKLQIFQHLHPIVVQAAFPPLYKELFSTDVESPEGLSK
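Schneider cells (Drosophila), stable Gal4 DBD–ROR gamma + UAS-luc; 1 hr cmpd preincubation; Cu2+ induction 700 uM final; 20 hr ambient; luminescence.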
TDP1 cell CPT = qHTS for Inhibitors of human tyrosyl-DNA phosphodiesterase 1 (TDP1): qHTS in cells in presence of CPT; AID 686979, 2013; 420,000 tested, 12% active; Potency, µM (highest dose often 46.2 µM), without a hit: at the top dose activity change, negative = growth inhibition, usual class: inhibitors; chicken DT40 Tdp1-/-;hTDP1 cells + 20 nM CPT, ATP luminescence, 48 h; further: potency means the concentration at half of the fitted maximal effect; nearly all actives have a fitted effect of over 55% in size
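Cell growth measured by CellTiter-Glo luminescence after a minimum 48 h, 37 C compound exposure with 20 nM CPT in Tdp1-knockout DT40 cells stably expressing hTDP1, seeded 400/well; qHTS titration format.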
DT40 TDP1 no CPT = qHTS for Inhibitors of human tyrosyl-DNA phosphodiesterase 1 (TDP1): qHTS in cells in absence of CPT; 420,000 tested, 15% active; DT40 Tdp1-/- hTDP1 cells, no CPT, ATP luminescence, 48 h; Potency, µM (titrated, usually from 46.2 µM), for inactives: at the top dose activity change, negative = growth inhibition, actives largely listed as inhibitors; further: potency means the concentration at half of the fitted maximal effect; nearly all actives have a fitted effect of over 55% in size
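Camptothecin absent (DMSO only). Human TDP1-complemented DT40 knockout cells, 400 cells/well, 37 °C for minimum 48 hr; ATP measured via CellTiter-Glo, 30 min dark incubation, luminescence.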
* = called active by the depositor; [ ] = remark or other dose. Shown are actives, neighbours in structure and some others; about 21% of the full set was active somewhere. Unless noted, the call rests on the fitted dose curve; in most records, active means well fitted curve in the direction sought with a large enough effect; inconclusive means small, poorly fitted or top-dose-only effect, or another doubt; inactive means no such curve, though single readings can be large; an effect the other way counts as inactive or inconclusive. On the % scale 0 is the no-effect control and ±100 the full control effect.

For CCOc1ccc(-c2cc3nc(C4CCN(C(=O)OC(C)(C)C)CC4)c(C(=O)O)cn3n2)cc1 the results were ELG1 DNA repair inconclusive, VP16 counter -20.0%, IL1B secr inh -21.7, RORgamma inh inconclusive, TDP1 cell CPT inconclusive and DT40 TDP1 no CPT inconclusive.
Screening Cc1cccc(C)c1Nc1c(-c2ccccn2)nc2ccccn12 returned ELG1 DNA repair inconclusive, VP16 counter -9.4%, IL1B secr inh 32.2, RORgamma inh 11.2µM*, TDP1 cell CPT 6.51µM* and DT40 TDP1 no CPT 6.51µM*.
CCCCS/C(=C(/C#N)C(N)=O)c1cc2c([nH]1)CCCC2 was read as ELG1 DNA repair inconclusive, VP16 counter 2.5%, IL1B secr inh -66.2*, RORgamma inh 17.7%, TDP1 cell CPT 20.6µM* and DT40 TDP1 no CPT inconclusive.
CC(C)OC(=O)c1cc2c(ccn2C)n1CC(=O)N(Cc1ccccc1)c1ccccc1 was read as ELG1 DNA repair 0.4%, VP16 counter inconclusive, IL1B secr inh -63.7*, RORgamma inh inconclusive, TDP1 cell CPT inconclusive and DT40 TDP1 no CPT 16.4µM*.
COc1ccc(SC[C@H](Cc2ccccc2)N2CC[C@@H](C(C)(C)C)CCC2=O)cc1 was read as ELG1 DNA repair 8.0%, IL1B secr inh -50.8*, TDP1 cell CPT 18.4µM* and DT40 TDP1 no CPT inconclusive.
For O=C(NCCCN1CCCCC1)C1CCN(S(=O)(=O)N2CCC3(CC2)OCCO3)CC1 the results were ELG1 DNA repair 3.4%, VP16 counter -9.2%, IL1B secr inh 0.0, RORgamma inh 1.9%, TDP1 cell CPT -5.6% and DT40 TDP1 no CPT 21.8%.
Cc1ccc(C)c(N2CCN(CCCNC(=O)Cn3cc4c(n3)CCC(C)C4)CC2)c1 (stereo unspecified) was read as ELG1 DNA repair -8.2%, VP16 counter 0.5%, IL1B secr inh 0.0, RORgamma inh -31.9%, TDP1 cell CPT 16.4µM* and DT40 TDP1 no CPT 14.6µM*.
Cn1c(=O)n(C/C=C/c2ccccc2)c(=O)c2c1nc1n2CCCN1c1ccc(F)cc1 was read as ELG1 DNA repair 23.1µM*, VP16 counter -12.9%, IL1B secr inh -16.8, RORgamma inh 0.3%, TDP1 cell CPT -29.2% and DT40 TDP1 no CPT inconclusive.
For CCOc1ccc(-c2c(C(=O)N/N=C/c3sccc3C)nnn2-c2nonc2N)cc1 the results were ELG1 DNA repair 0.0%, VP16 counter 8.91µM*, IL1B secr inh -12.4, RORgamma inh 3.16µM*, TDP1 cell CPT -6.1% and DT40 TDP1 no CPT -3.4%.
Screening CCOC(=O)C1=C(c2ccccc2)NC(N)=NC1c1ccc(OCc2ccc(Cl)cc2)c(OC)c1 (stereo unspecified) returned ELG1 DNA repair 14.9%, VP16 counter -18.2%, IL1B secr inh inconclusive, RORgamma inh -0.7%, TDP1 cell CPT 23.1µM* and DT40 TDP1 no CPT inconclusive.
Screening CCN(C)C1CN(Cc2cn(Cc3ccc(F)cc3)nn2)S(=O)(=O)C1 (stereo unspecified) returned IL1B secr inh 21.1, TDP1 cell CPT 1.9% and DT40 TDP1 no CPT -15.4%.
CC(=O)Nc1cccc(-c2csc(C(C)(O)c3cccc(F)c3)n2)c1 (stereo unspecified) was read as IL1B secr inh 58.7, TDP1 cell CPT 23.1µM* and DT40 TDP1 no CPT inconclusive.
Cc1cc(S(=O)(=O)Nc2ccc(C(=O)N3CCN(C(=O)c4ccco4)CC3)cc2)ccc1F was read as ELG1 DNA repair -18.1%, VP16 counter inconclusive, IL1B secr inh 5.6, RORgamma inh 29.2%, TDP1 cell CPT inconclusive and DT40 TDP1 no CPT inconclusive.
`COc1ccccc1/C=C/C(=O)Nc1nc(N)n(-c2ccccc2)n1` gave ELG1 DNA repair inconclusive, VP16 counter -0.4%, IL1B secr inh -0.4, RORgamma inh -22.4%, TDP1 cell CPT -8.7% and DT40 TDP1 no CPT -11.5%.
For O=C(CNC(=O)c1ccc(Cl)cc1)OCn1nnc2ccccc2c1=O the results were ELG1 DNA repair 16.6%, IL1B secr inh 32.2, TDP1 cell CPT inconclusive and DT40 TDP1 no CPT -4.3%.
CCCCNC(=O)c1sc2ncnc(N3CCc4ccccc4C3)c2c1C was read as ELG1 DNA repair inconclusive, VP16 counter -0.9%, IL1B secr inh -12.2, RORgamma inh 21.1%, TDP1 cell CPT 14.6µM* and DT40 TDP1 no CPT 8.2µM*.
Screening O=C(Nc1cc2c3c(c1)CC(=O)N3CCC2)c1ccco1 returned ELG1 DNA repair inconclusive, IL1B secr inh -20.1, TDP1 cell CPT 5.0% and DT40 TDP1 no CPT -23.6%.
`COc1cccc(N(C(=O)c2nc3nccc(C)n3n2)c2nc3ccccc3s2)c1` gave ELG1 DNA repair inconclusive, VP16 counter -13.3%, IL1B secr inh -91.6*, RORgamma inh inconclusive, TDP1 cell CPT inconclusive and DT40 TDP1 no CPT inconclusive.
O=C(CSc1nc2ccccc2s1)N1N=C(c2cccs2)CC1c1ccc(F)cc1 (stereo unspecified) was read as ELG1 DNA repair -1.3%, VP16 counter -24.5%, IL1B secr inh -6.8, RORgamma inh -31.7%, TDP1 cell CPT inconclusive and DT40 TDP1 no CPT inconclusive.
For OCCN1CCN(C(c2ccc(Cl)cc2Cl)c2sc3nc(-c4ccco4)nn3c2O)CC1 (stereo unspecified) the results were TDP1 cell CPT -0.2% and DT40 TDP1 no CPT -5.8%.
O=C(O)c1ccc(/C=N/Nc2ncc(Cl)cc2Cl)cc1 was read as ELG1 DNA repair inconclusive, VP16 counter -0.3%, IL1B secr inh -1.6, RORgamma inh 26.3%, TDP1 cell CPT -24.2% and DT40 TDP1 no CPT -2.0%.
For CC1=CC(C)(C)NC(=S)N1c1ccc(C)c(C)c1 the results were ELG1 DNA repair inconclusive, VP16 counter 4.47µM*, IL1B secr inh -0.7, RORgamma inh 0.562µM*, TDP1 cell CPT inconclusive and DT40 TDP1 no CPT inconclusive.
For CCCCCCNc1nc(NCc2ccco2)nc(OCC)n1 the results were ELG1 DNA repair inconclusive, VP16 counter inconclusive, IL1B secr inh -2.4, RORgamma inh inconclusive, TDP1 cell CPT 20.6µM* and DT40 TDP1 no CPT 18.4µM*.
For O=C(Cc1nc2ccccc2s1)c1ccc(O)cc1O the results were ELG1 DNA repair inconclusive and RORgamma inh -31.1%[0.365 µM].
`Cc1ccc(NC(=O)CN2CCCN(Cc3cc(C)ccc3C)S2(=O)=O)c(Cl)c1` gave TDP1 cell CPT 18.4µM* and DT40 TDP1 no CPT inconclusive.
